These results are taken from PubChem BioAssay (EPA / NIEHS).

Active and inactive are the calls of the source. How the source made its calls: active means hit-call score of the fitted dose curve at least 0.9, where 1 is the maximum; inactive means score below 0.9.

Read-out in the first assay: Interleukin-6 (IL6), IL6 (gene 3569)
In words: BSK_CASM3C_IL6: BioMAP Diversity Plus: CASM3C Assay for Interleukin-6 (IL6) Biomarker Activity for (AID 2283040). The following applies: primary human coronary artery smooth muscle cells; actives raise or lower the signal.
As for `O=C(O)c1cc(N=Nc2ccc(S(=O)(=O)Nc3ccccn3)cc2)ccc1O`, the outcome was inactive. On the same count and under the same terms, for `CCCCCCCCO` the value was “inactive”. With `CN(C)c1ccc(Cc2ccc(N(C)C)cc2)cc1`, the outcome was inactive. On to `C[C@](N)(Cc1ccc(O)c(O)c1)C(=O)O`, for which the result was inactive. On the same count and under the same terms, under `CCOCCOCCOCCO` stands “inactive”. Turning to `CC[C@H]1CC[C@H](NCc2cc3c(cc2OC)[C@H]2C[C@H]2C(=O)N3C)[C@H](c2ccccc2)N1`, the outcome was inactive. In the case of `Nc1ccc(Nc2ccccc2)cc1`, the outcome was inactive. A word on the AC50: it is the concentration giving half of the maximal activity seen. Take `On1ccccc1=S`: the AC50 was 32.2 µM (active). In the case of `CCOC(=O)CC(CC(=O)OCC)(OC(C)=O)C(=O)OCC`, the result was inactive. Still for that read-out and setting: under `O=C(O)c1cccc(Oc2ccccc2)c1` stands “inactive”; under `Cn1cnc([N+](=O)[O-])c1Sc1ncnc2nc[nH]c12`, “inactive”.

Read-out in a further assay: Tissue plasminogen activator (tPA), PLAT (gene 5327)
Description: BSK_BE3C_tPA: BioMAP Diversity Plus: BE3C Assay for Tissue plasminogen activator (tPA) Biomarker Activity (AID 2283041).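 On outcome: tPA level quantified by ELISA one day after compound addition.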 To be noted: primary human bronchial epithelial cells; actives raise or lower the signal. The method in brief: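 ELISA read-out of tPA on human primary bronchial epithelial cells, 24 h post-dosing; bidirectional fit vs DMSO negative control/baseline.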
As for `Clc1nc(Cl)c(Cl)c(Cl)c1Cl`, the outcome was inactive. The same measure, in the same setting: for `CC[C@H]1OC(=O)[C@H](C)[C@@H](O[C@H]2C[C@@](C)(OC)[C@@H](O)[C@H](C)O2)[C@H](C)[C@@H](O[C@@H]2O[C@H](C)C[C@H](N(C)C)[C@H]2O)[C@](C)(O)C[C@@H](C)C(=O)[C@H](C)[C@@H](O)[C@]1(C)O` the value was “inactive”. Turning to `CCOc1cccc(-n2cc(C(=O)N3CCN(c4cc(C(=O)O)c5ccccc5c4)CC3)nc2-c2ccc(C)cc2)c1`, the AC50 was 9.89 µM (active).

Take `CC(C)CCCCCCOC(=O)c1ccc(C(=O)OCCCCCCC(C)C)c(C(=O)OCCCCCCC(C)C)c1`: the outcome was inactive. Regarding `Cc1[nH]cnc1C[C@H]1CCc2c(C)c3ccccc3n2C1=O`, the outcome was inactive. In the case of `Oc1ccc2c(c1)-c1ccccc1C2`, the result was inactive. In the case of `CCCN(C1CCN(C(=O)C2CCNCC2)CC1)[C@@H]1CCc2ccc(OC)cc2C1`, the outcome was inactive.
